Laboratory results from PubChem BioAssay AID504834 (National Center for Advancing Translational Sciences (NCATS), 2011).
Out of some 320,000 compounds screened, about 22,000 (6.9%) were called active. Another 27% or so got no clear call; they are omitted. The list comes from a sample in which actives are over-represented; it also holds similar structures and randomly drawn compounds. A number with no mark means an inactive call. Calls come from the whole dose curve; as a rule, active = well fitted inhibition curve with a large enough effect; inconclusive = small, poorly fitted or top-dose-only effect, or another doubt; inactive = no such curve, though single readings can be large or run the other way.

assay: Primary qHTS for delayed death inhibitors of the malarial parasite plastid, 96 hour incubation; conditions: P. falciparum luciferase reporter growth; series mostly up to 28.7 µM; activity change, negative = inhibition: at the top concentration
Procedure, shortened: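 96 h incubation, 37 C, 5% CO2, of luciferase-reporter P. falciparum-infected RBCs (2% hematocrit, 0.05% parasitemia final) with test compounds; endpoint luminescence.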
% is set by controls: 0 for no effect and ±100 for the full control effect; potency is the fitted concentration of half-maximal effect.

| Compound | Potency | activity change, negative = inhibition |
| --- | --- | --- |
| COC(=O)CN1C(C)=Nc2ccc(Br)cc2C1c1ccccc1 (centres undefined) |  | -2.01% |
| CCOc1cccc(NC(=O)C2CCCN(S(=O)(=O)c3ccc(OC)cc3)C2)c1 (centres undefined) |  | 2.89% |
| CC(=O)Nc1ccc(NC(=O)[C@@H](NC(=O)c2cccc(C)c2)C(C)C)cc1 |  | 14.8% |
| CCCn1nnc(NC(=O)COc2ccc(CC)cc2)n1 |  | 5.36% |
| Nc1nc(-c2ccccc2)cc(-c2ccccc2)n1 |  | 6% |
| CC(OC(=O)/C=C/c1ccccc1)C(=O)Nc1ccc(C(N)=O)cc1 (centres undefined) |  | -9.65% |
| C#C[C@]1(O)CC[C@H]2[C@@H]3CCC4=CC(=O)CC[C@@H]4[C@H]3CC[C@@]21CC | 7.57 µM (active) |  |
| CC(C)NC(=O)C(c1ccc(F)cc1)N(C(=O)CCC(=O)Nc1ccccn1)c1ccccc1F (centres undefined) |  | 0.184% |
| COc1ccc(S(=O)(=O)N2CCC(C(=O)NCc3ccco3)CC2)cc1C | 5.22 µM (active) |  |
| CC(C)(O)c1ccccc1CC[C@H](SCC1(CC(=O)O)CC1)c1cccc(/C=C/c2ccc3ccc(Cl)cc3n2)c1 |  | -16.4% |
| O=C(NCCCN1CCCCCC1)c1ccc(N2CCCC2=O)cc1 | 2.33 µM (active) |  |
| CCC(=O)N(Cc1ccccc1)c1ccccn1 |  | 14.9% |
| CC(=O)Nc1ccc(C(=O)N(C2=NC(C)CS2)c2ccc(Cl)cc2)cc1 (centres undefined) |  | 4.14% |
| COc1ccc(S(=O)(=O)N2CCN(C(=O)c3cccs3)CC2)cc1OC |  | 43.7% |
| CCC(=O)Nc1nnc(S(=O)(=O)N2CCCc3ccccc32)s1 |  | 0.177% |
| CCOc1ccc2nc(Cl)c(C3CC(c4ccccc4)=NN3C(=O)c3cccs3)cc2c1 (centres undefined) | 8.28 µM (active) |  |
| c1ccc(CSCCc2ccncc2)cc1 |  | 40.8% |
| CCOC(=O)CCP(=O)(O)C(O)(c1ccccc1)c1ccccc1 |  | 6.27% |
| COc1ccccc1C(C)NC(=O)Cc1ccsc1 (centres undefined) |  | 2.57% |
| Cc1cc(C)nc(N/N=C/c2ccc([N+](=O)[O-])o2)n1 | 5.22 µM (active) |  |
| COc1ccc(S(=O)(=O)N2CCOC2CNC(=O)C(=O)NCc2ccncc2)cc1OC (centres undefined) |  | 0.814% |
| Cc1ccc(S(=O)(=O)N2CCC(C(=O)NCC3CCCO3)CC2)cc1 (centres undefined) |  | -25.5% |
| COC(=O)C(C)n1cnc2c(nnn2-c2ccc(F)cc2)c1=O (centres undefined) |  | 39.5% |

| Compound | Potency | activity change, negative = inhibition |
| --- | --- | --- |
| COc1cccc(/C=N/Nc2ncc(C(F)(F)F)cc2Cl)c1O |  | 165% |
| O=C(NCc1cc(C(F)(F)F)cc(C(F)(F)F)c1)C1CC(c2cccc(F)c2)=NO1 (centres undefined) |  | -0.218% |
| COc1ccc2cc(C3=CC(=O)C[C@H](c4ccc5c(c4)OCO5)C3)ccc2c1 |  | -36.2% |
| O=C(c1ccc(OC2CCN(C/C=C/c3ccc(F)cc3)CC2)cc1)N1CCCCC1 |  | 27% |
| Cn1c(=O)c2ccccc2n(CC(=O)Nc2ccc3c(c2)OCCO3)c1=O |  | 1.42% |
| Cc1cccc(NC(=O)N2CCCCCC2)c1C |  | 95.6% |
| CC(C)C[C@H](CO)Nc1nc(N(C)c2cccc(Cl)c2)c2ncn(C(C)C)c2n1 | 13.1 µM (active) |  |
| CCc1ccc(NC(=O)Cn2nnc(C(=O)NCc3ccc4c(c3)OCO4)c2N)cc1 |  | 20.3% |
| COc1ccc(OC)c(C2C3=C(N=c4s/c(=C\c5cccc(O)c5)c(=O)n42)c2ccccc2CC3)c1 (centres undefined) | 2.08 µM (active) |  |
| Cc1cccc(NS(=O)(=O)c2ccc(C(=O)NCC(C)(C)N3CCOCC3)cc2)c1C |  | 0.321% |
| CN(C(=O)c1cccc(OC2CCN(S(=O)(=O)N(C)C)CC2)c1)C1CCOC1 (centres undefined) |  | 25.5% |
| CC(C)(C)c1ccc(C(=O)N2CCC(C(=O)N3CCCCC3)CC2)cc1 |  | -25.9% |
| C=CCNC(=S)N/N=C/c1ccc(C)s1 | 4.65 µM (active) |  |
| COc1ccc(-c2nc3n(c(=O)c2C#N)CCS3)c(OC)c1 |  | 37.4% |
| NC(=O)C1CCN(C(=O)CC2C(=O)NCCN2Cc2cccc(Oc3ccccc3)c2)CC1 (centres undefined) |  | 2.05% |
| Cc1ccn2c(c1)nc(=O)c1cc(S(=O)(=O)N3CCC(C)CC3)ccc12 |  | -23.3% |
| Cc1ccc(S(=O)(=O)NCCSC(C)(C)C)cc1 |  | 38.2% |
| COC(=O)C1(C)CC1(c1ccccc1)c1ccccc1 (centres undefined) |  | -11.4% |
| COc1ccc(C)cc1Nc1nc(-c2c(C)[nH]c3ccccc23)cs1 |  | 0% |
| Cc1cc(C)c(C(=O)CSc2nc(C)cc(=O)[nH]2)c(C)c1 |  | 19.3% |
| CCc1nc2ccc(C(=O)N3CCN(c4cccc(Cl)c4)CC3)cc2nc1CC | 7.38 µM (active) |  |
| Cc1[nH]c(C)c(S(=O)(=O)N2CCN(c3cccc(C(F)(F)F)c3)CC2)c1C(=O)N1CCCC1 |  | -18% |
| O=C(CSc1nc(-c2ccccc2)cs1)Nc1cccc([N+](=O)[O-])c1 | 10.4 µM (active) |  |

| Compound | Potency | activity change, negative = inhibition |
| --- | --- | --- |
| Cc1cc(C)c(CN2CCN(C(=O)Cn3ccc(NC(=O)OCc4ccccc4)nc3=O)CC2)c(C)c1 |  | -25.9% |
| Cn1c(=O)c2c(ncn2CCc2ccccc2)n(C)c1=O |  | 33.2% |
| O=C(CNC(=O)c1ccc(Br)o1)Nc1ccccc1 | 13.1 µM (active) |  |
| OCCN1CCN(c2nnc(-c3ccccc3)c3ccccc23)CC1 |  | -3.39% |
| Cc1cccc(-c2ncc(CN3CCC(CO)(CCCc4ccccc4)CC3)cn2)c1 | 9.28 µM (active) |  |
| COc1cccc(N(C(=O)c2snc(C(N)=O)c2N)C(C(=O)NCC2CCCO2)c2c[nH]c3ccccc23)c1 (centres undefined) |  | -7.17% |
| CCOc1ccc(S(=O)(=O)Nc2ccc(S(=O)(=O)Nc3cc(OC)ccc3OC)cc2)cc1 |  | -5.22% |
| CC(C)=CCC/C(C)=C/C(=O)O |  | 38.9% |
| CCCNC(=O)c1ccccc1NC(=O)CSCc1ccc(OC)cc1 |  | 3.51% |
| O=C(Nc1cccnc1)c1cc([N+](=O)[O-])ccc1Cl |  | -2.06% |
| COc1ccccc1NC(=O)COC(=O)Cc1ccc(S(=O)(=O)N2CCCCC2)s1 |  | -13.1% |
| C=CCN(C(=O)Nc1ccc2oc(C)nc2c1)c1ccccc1 |  | 35.4% |
| Cc1nc2ccccc2c(=O)n1-c1ccc(F)c(NC(=O)c2cccs2)c1 |  | 12% |
| O=C(COC(=O)c1ccc(S(=O)(=O)Nc2ccccc2)cc1)NCC1CCCO1 (centres undefined) |  | 0% |
| C[n+]1ccc(C(=O)NCc2ccccc2)cc1 |  | -9.48% |
| COc1ccc(C2CC(c3cccs3)=NN2C(=O)CSc2nncs2)cc1OC (centres undefined) | 10.4 µM (active) |  |
| O=C(CCl)Nc1cccc(CP(=O)(c2ccccc2)c2ccccc2)c1 | 6.57 µM (active) |  |
| CCN(CC)CCN(C(=O)c1ccc(S(=O)(=O)N2CCOCC2)cc1)c1nc2cc3c(cc2s1)OCCO3 |  | 24.7% |
| CCOc1ccccc1CN1CCN(C2CCC2)CC1CCO (centres undefined) |  | -8.22% |
| CSC1=NC2(C)CCCCC2C12C=CC(=O)C=C2 (centres undefined) | 13.1 µM (active) |  |
| Cn1ccc(=NC=C(C#N)C#N)c2ccccc21 |  | 27.4% |
| CC(C)CCNC(=O)c1ccc2c(Cl)c3c(nc2c1)CCC3 |  | 34% |
| CCOc1ccc(C(=O)NC2CCN(C(=O)Nc3ccccc3OC)CC2)cc1 |  | -12.6% |

| Compound | Potency | activity change, negative = inhibition |
| --- | --- | --- |
| COCc1c(C(=O)N/N=C(\C)c2ccncc2)nnn1-c1nonc1N |  | -3.74% |
| CCn1ccnc1CNC(=O)CC1C(=O)NCCN1CCCc1ccccc1 (centres undefined) |  | 1.79% |
| COc1cc(C(C)=O)ccc1OC(C)C(=O)Nc1ccc(S(=O)(=O)N2CCCC2)cc1 (centres undefined) |  | 2.7% |
| Cc1cnc(C(=O)Oc2cccc(Cl)c2Cl)cn1 |  | 34.7% |
| COc1ccc2[nH]c(C)c(CCN(Cc3cccs3)C(=S)Nc3ccccc3OC)c2c1 | 13.1 µM (active) |  |
| Cc1ccc(S(=O)(=O)N2CCC(C(=O)N[C@@H](C)C(=O)NCc3ccco3)CC2)cc1 |  | -18.9% |
| Cc1cc(NC(=O)CSc2nnc(-c3ccc(Cl)s3)o2)no1 |  | 5.07% |
| COc1ccc(C2CC(c3cccs3)=NN2C(=O)COC(=O)c2cc3ccccc3cc2O)cc1OC (centres undefined) |  | 0% |
| CCOC(=O)c1cc(C(C)C)sc1NC(=O)COC(=O)c1nccnc1N |  | 62.1% |
| CCCCNC(=O)C1CCC(=O)N1CCc1ccccc1 (centres undefined) |  | 14.2% |
| CCCCCCCCCCCCN1C(=O)CSC1c1cccnc1 (centres undefined) | 1.65 µM (active) |  |
| C[C@@H]1O[C@@H](OC[C@H]2O[C@@H](Oc3c(-c4ccc(O)cc4)oc4cc(O)cc(O)c4c3=O)[C@H](O)[C@@H](O)[C@@H]2O)[C@H](O)[C@H](O)[C@H]1O |  | 41.3% |
| Cc1nc2ccccc2cc1C(=O)N/N=C/c1ccc([N+](=O)[O-])cc1 |  | 14.4% |
| CC1CC(C)CN(C(=O)C2CC(=O)N(c3ccc(F)cc3)C2)C1 (centres undefined) |  | 20.3% |
| CC(C)(C)c1ccc(SCCc2ccncc2)cc1 |  | -26.6% |
| Cc1n[nH]c(C)c1S(=O)(=O)N1CCCC(C(=O)Nc2ccc(Br)cc2)C1 (centres undefined) |  | -16.5% |
| O=C(NCc1cccnc1)Nc1ccccc1F |  | 2.75% |
| O=C(Cn1cc(C(=O)c2cccs2)c2ccccc21)NCc1cccs1 |  | 200% |
| O=c1[nH]c(-c2cccs2)nc2ccccc12 |  | -7.89% |
| CC(=O)Nc1ccc(Nc2cc(C)nc(Nc3ccc(NC(C)=O)cc3)n2)cc1 | 2.94 µM (active) |  |
| O=C(Nc1ccccn1)C1CCN(S(=O)(=O)c2ccccc2)CC1 |  | 382% |
| Cc1cc(C(=O)OCC(=O)Nc2ccccc2Cl)c(C)o1 |  | -28.2% |
| Cc1cccc(NC(=S)N2CCC(O)CC2)c1C |  | -2.87% |

| Compound | Potency | activity change, negative = inhibition |
| --- | --- | --- |
| O=S(=O)(NCc1cccnc1)c1ccc(Br)s1 |  | -3.44% |
| CN(C)c1ccc(-c2nnc(-c3cccnc3)o2)cc1 |  | 0.212% |
| CN(C)S(=O)(=O)c1ccc(C(=O)NCCN=C2NS(=O)(=O)c3ccccc32)cc1 |  | 34.3% |
| CC(=O)NC1(c2cccc(F)c2)CCN(CC(=O)NC(C)C)CC1 | 1.85 µM (active) |  |
| COc1ccccc1CN1CCN(C(c2ccccc2)c2ccccc2)CC1 | 8.28 µM (active) |  |
| Cc1nc(SCC(=O)N2CC(=O)Nc3ccccc32)c2c(C)c(C)sc2n1 |  | 0% |
| COc1cccc2cc(-c3cc(=O)oc4cc(C)c(O)cc34)oc12 | 13.1 µM (active) |  |
| Cc1nc2ncnn2c(C)c1CCC(=O)N1CCN(C(=O)c2ccco2)CC1 |  | 37% |
| CC(C)N1C(=O)C2C(C(=O)NC3CCCCC3)C3C=CC2(O3)C1C(=O)NC1CCCC1 (centres undefined) |  | -1.06% [at 5.75 µM] |
| Cc1noc(C)c1C(=O)NCCc1ccc(S(N)(=O)=O)cc1 |  | 29.7% |
| CC(=O)N1CCc2cc(S(=O)(=O)NC3CCCCC3)ccc21 |  | 27.2% |
| CCN(CC)c1ccc(C(=O)N/N=C(\C)c2cccc(OC)c2)cc1 |  | -11.7% |
| COc1ccc(CNS(=O)(=O)c2ccc(-c3cnc(C4CC4)o3)cc2)cc1 | 10.4 µM (active) |  |
| CC(C)(C)NC(=O)NC(=O)COC(=O)C1c2ccccc2Oc2ccccc21 |  | 16.9% |
| CCNC(=S)N(CCN(CC)CC)Cc1cc2cc3c(cc2[nH]c1=O)OCO3 |  | -11.3% |
| Cc1ccc(C(=O)N/C(=C/c2cccs2)C(=O)NCC2CCCO2)cc1 (centres undefined) |  | 32.8% |
| Cc1nc2cc3c(cc2s1)OCO3 |  | 36.3% |
| O=C(Nc1ccc(-c2cscn2)cc1)C1CCCN(Cc2ccc(CO)o2)C1 (centres undefined) |  | 6.28% |
| Cc1cc2c(cc1S(=O)(=O)CCC(=O)NCc1ccccc1)OCC(=O)N2 |  | 3.56% |
| O=C(CSc1nc2ccccc2c(=O)n1CCCO)NC1CC1 |  | 12.2% |
| C#CC(C)(C)NC(=O)CSc1nc2c(c(=O)n(C)c(=O)n2C)n1CCCC |  | -3.48% |
| CCc1ccc(Nc2n[n+](-c3ccccc3)c(-c3cccc(Cl)c3Cl)s2)cc1 | 3.7 µM (active) |  |
